Assay results published in publication PMC4336329 (PLoS ONE, 2015).
Among all 310,000 compounds or so, about 14,000 (4.5%) showed an effect of 50% or more. Effects have a minus sign here. This excerpt belongs to a sample that is enriched for strong results.

Each compound was assayed against human ether-à-go-go-related gene (hERG) potassium channel (human, UniProt Q12809) (assay: primary screen, population patch clamp on CHO cells stably expressing hERG; higher = less effect of the substance).
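Also: peak tail current of the secondary pulse compared with the same well before compound.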

Sequence of human ether-à-go-go-related gene (hERG) potassium channel (Q12809 whole entry, looked up): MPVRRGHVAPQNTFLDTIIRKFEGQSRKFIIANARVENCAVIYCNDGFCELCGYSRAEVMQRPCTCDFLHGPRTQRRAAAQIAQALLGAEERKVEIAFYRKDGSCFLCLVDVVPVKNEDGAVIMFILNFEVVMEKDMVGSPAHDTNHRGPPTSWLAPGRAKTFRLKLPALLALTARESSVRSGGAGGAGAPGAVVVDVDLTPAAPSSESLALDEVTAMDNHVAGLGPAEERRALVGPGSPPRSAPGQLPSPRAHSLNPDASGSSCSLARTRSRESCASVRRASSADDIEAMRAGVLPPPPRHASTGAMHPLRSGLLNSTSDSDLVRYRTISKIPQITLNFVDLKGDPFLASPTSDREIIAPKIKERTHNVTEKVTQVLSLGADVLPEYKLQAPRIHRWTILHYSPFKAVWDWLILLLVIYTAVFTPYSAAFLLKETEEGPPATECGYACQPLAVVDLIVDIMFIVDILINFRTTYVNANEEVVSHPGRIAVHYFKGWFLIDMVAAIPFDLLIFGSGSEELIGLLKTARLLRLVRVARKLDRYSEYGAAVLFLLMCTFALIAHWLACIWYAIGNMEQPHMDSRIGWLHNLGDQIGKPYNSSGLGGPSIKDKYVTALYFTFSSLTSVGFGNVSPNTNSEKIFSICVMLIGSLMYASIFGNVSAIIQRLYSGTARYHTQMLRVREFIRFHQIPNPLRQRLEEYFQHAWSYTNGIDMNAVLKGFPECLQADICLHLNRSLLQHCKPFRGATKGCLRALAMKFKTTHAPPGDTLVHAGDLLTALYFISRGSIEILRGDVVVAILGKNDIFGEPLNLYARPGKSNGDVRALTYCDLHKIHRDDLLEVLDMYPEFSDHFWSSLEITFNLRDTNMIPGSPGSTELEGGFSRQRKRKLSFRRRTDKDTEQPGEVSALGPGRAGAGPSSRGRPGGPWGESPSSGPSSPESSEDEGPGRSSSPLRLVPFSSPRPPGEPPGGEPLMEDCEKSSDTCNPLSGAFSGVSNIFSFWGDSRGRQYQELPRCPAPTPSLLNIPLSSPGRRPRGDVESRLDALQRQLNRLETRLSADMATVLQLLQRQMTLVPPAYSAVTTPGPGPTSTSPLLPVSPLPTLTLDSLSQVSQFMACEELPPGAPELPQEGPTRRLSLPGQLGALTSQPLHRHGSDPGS

Structure (SMILES)	hERG current change (%, negative = inhibition) at 10uM [%]
O=C1OC(c2ccc3c(c2)OCO3)N(C(=O)c2ccc(Cl)c(Cl)c2)c2ccccc21 (stereo not shown)	15.1
Cc1ccc(Nc2nnc(SCC(=O)NC3CC3)s2)cc1	9.41
O=C(Nc1ccccc1Sc1ccccc1)c1ccc(F)cc1	-7.65
COc1ccc2oc(=O)c(C(=O)N3CCc4ccccc43)cc2c1	15.8
Cc1ccc2c(CN3CCN(S(=O)(=O)c4ccccc4C(F)(F)F)CC3)cc(=O)oc2c1	-57.3
O=[N+]([O-])c1ccc(OCC(O)CNCCNc2nccc(C(F)(F)F)n2)cc1 (stereo not shown)	-79.2
CCC1(c2ccccc2)NC(=O)N(CC(=O)Nc2cc(S(=O)(=O)N3CCOCC3)ccc2OC(C)C)C1=O (stereo not shown)	-55.7
COc1cc2c(cc1OC)C(c1cccs1)N(C(=S)NC(C)C)CC2 (stereo not shown)	-40
Cc1ccc(S(=O)(=O)N2C(=O)CCC2C(=O)Nn2cnnc2)cc1 (stereo not shown)	5.62
O=C(CNCc1ccncc1)Nc1cc(S(=O)(=O)N2CCCCC2)ccc1Cl	-63.9
Cl.OC1(CN2CCOCC2)C2CC3CC(C2)CC1C3 (stereo not shown)	11
COCCn1c(=S)[nH]c2ccccc21	28.7
COc1ccc(N2CCN(C(=O)Cn3c(=O)c4cccn4c4cccnc43)CC2)cc1	-15.3
CCN(CC(=O)NCc1ccc(Cl)cc1)C(=O)c1oc2ccccc2c1C	-54.5
Cc1ccc(NS(=O)(=O)c2ccc3c(c2)n(C)c(=O)n3C)cc1C	14.2
COc1ccc(S(=O)(=O)N2CCOC2CNC(=O)C(=O)NCc2ccncc2)cc1OC (stereo not shown)	10.3
O=C(O)C(=O)O.c1ccc2c(OCCCCN3CCOCC3)cccc2c1	10.7
Cc1ccc(CSCC(=O)NCCCN2CCOCC2)cc1	11.4
CN(CC(=O)Nc1ccc(Cl)c(C(F)(F)F)c1)C(=O)c1cn2ccccc2n1	-61.9
O=Nc1ccc(NOC(=O)c2ccccc2Br)cc1	3.45
CN(C)CCNc1oc(COc2ccc(Cl)cc2Cl)nc1C#N	15.3
CC(C)c1ccc(N(C(=O)c2csnn2)C(C(=O)NC(C)(C)C)c2ccncc2)cc1 (stereo not shown)	-42.8
CCOc1ccc(C2Oc3nc(SC)nnc3-c3ccccc3N2C(C)=O)cc1OC (stereo not shown)	9.64
O=C1CSC(c2ccc(Cl)cc2)N1C1CCCCC1 (stereo not shown)	-14.4

Structure (SMILES)	hERG current change (%, negative = inhibition) at 10uM [%]
Nc1ccc(C(=O)NC23CC4CC(CC(C4)C2)C3)cc1	16.3
CCOc1ccc(CC(=O)OCn2nnc3ccccc3c2=O)cc1	11.4
O=C(CCl)Nc1cc(S(=O)(=O)N2CCCCCC2)ccc1Cl	-22.9
O=[N+]([O-])c1ccc(NC(=S)N/C(=N/CS(=O)(=O)c2ccccc2)c2ccccc2)cc1	-25.1
CC(C)CCN1CCN(Cc2ccc(Oc3ncccn3)cc2)CC1CCO (stereo not shown)	-9.21
CCN(CC)CCOC(=O)c1cccc(Cl)c1.Cl	-32.4
CCOC(=O)c1c(C)[nH]c(C(=O)N2CCc3cc(OC)c(OC)cc3C2)c1C	-12.3
CCOC(=O)N1CCN(c2ccc(Cl)c(Cl)c2)CC1	-11.1
Cc1cc(OCCCCCN2CCCC2)ccc1Cl.O=C(O)C(=O)O	-77.2
COCCn1nnnc1C(c1cccs1)N1CCN(c2nc3ccccc3s2)CC1 (stereo not shown)	-25.3
O=C(C[n+]1cc(-c2ccccc2)n2c1CCC2)Nc1nc(-c2ccccc2)cs1.[Cl-]	-35.1
O=c1[nH]c2ccccc2nc1C(Cl)c1ccccc1 (stereo not shown)	2.52
COc1ccc(C(=O)Nn2c(CC(C)C)nc3cc(Cl)ccc3c2=O)c(OC)c1	13.4
COc1ccc(-n2ncc3c2CC(C)(C)CC3NC(=O)c2cnc(C)cn2)cc1 (stereo not shown)	-4.41
COc1ccc2[nH]c3c(c2c1)CCN1C(=O)N([C@@H](C)C(=O)NC2CCN(Cc4ccccc4)CC2)C(=O)[C@]31C	-48.8
Cc1ccccc1C(=O)Nc1nnc(CC(=O)N/N=C/c2cn(Cc3ccccc3)c3ccccc23)s1	12.6
COc1ccc(CSc2ncn[nH]2)cc1[N+](=O)[O-]	2.83
CCOC(=O)C1CCN(C(=O)CN(c2ccc3c(c2)OCCO3)S(C)(=O)=O)CC1	-4.03
CC(=O)c1ccc(NS(=O)(=O)c2ccc3c(c2)N(C)CCO3)cc1	11.6
CC(C)(CNC(=O)c1ccc(Cl)c(S(=O)(=O)N2CCc3ccccc3C2)c1)N1CCOCC1	-50.3
COc1ccc(/C=N\NC(=O)c2ccccc2)cc1COc1ccccc1	20.6
CN(Cc1ccccc1F)C(=O)CN1CCN(S(=O)(=O)c2ccc3c(c2)OCCCO3)CC1	-18.4
CC1(C)CC(=O)C(C=NCC2CCN(C(=S)Nc3ccccc3)CC2)=C(O)C1	-3.98
O=C(Nc1nc2ccccc2n1CCN1CCCCC1)C1CCCCC1	-61.2

Structure (SMILES)	hERG current change (%, negative = inhibition) at 10uM [%]
CCc1ccc2c(c1)cc(C)c1nnc(SCC(=O)Nc3cc(OC)c(OC)cc3C(=O)O)n12	5.98
Cc1nc(SCC(=O)Nc2c(C)nn(C)c2C)c2cnn(-c3ccccc3)c2n1	14
O=C(CSc1cccc[n+]1[O-])Nc1ccc(C(F)(F)F)cc1[N+](=O)[O-]	4.31
CCOC(=O)c1ccc(NC(=O)c2cc3c(s2)CCC3)cc1	6.15
Cn1c(=O)c2c(nc(CN3CCN(Cc4ccccc4)CC3)n2Cc2cccc(Cl)c2)n(C)c1=O	-59.2
Cc1cc(C)c2cc(CN(CCCN(C)C)C(=S)NCc3ccccc3)c(=O)[nH]c2c1	-45.4
O=C(c1cccc(S(=O)(=O)N2CCOCC2)c1)N(Cc1ccco1)Cc1cccs1	-68.5
CCOc1ccc(CN2CCN(CC3=Cc4cccc(OC)c4OC3)CC2CCO)cc1 (stereo not shown)	-83.4
O=C(CSc1nnc(-c2cccnc2)o1)NNC(=O)c1ccc(Br)cc1	2.19
COc1ccc(C(c2nnnn2C(C)(C)C)N2CCN(C(=O)c3ccco3)CC2)cc1 (stereo not shown)	-37.4
COc1c2c(nc3occc13)C(CC=C(C)C)(OC)C(O)CC2 (stereo not shown)	5.5
O=C(CSc1nnc(-c2ccc(Cl)cc2)n1Cc1ccco1)NCc1ccc2c(c1)OCO2	-75.3
CCCCNC(=O)N1CCN(Cc2ccc(F)cc2)CC1	-11.3
CCOC(=O)C1(CC2CCCCO2)CCN(Cc2c(C)cc(C)cc2-n2cccn2)CC1 (stereo not shown)	-77.8
CSCCC(NC(=O)c1ccc(Cl)cc1)C(=O)OCC(=O)N1CCCC1=O (stereo not shown)	-2.69
CCOC(=O)C1(CCCc2ccccc2)CCN(C(=O)CCOC)CC1	-46.8
CCOc1nc(NCCN2CCOCC2)nc(Nc2ccc(C)cc2)n1	-65.3
Cc1ccc(NC(=O)CN2C(=O)NC3(CCCc4ccccc43)C2=O)c([N+](=O)[O-])c1 (stereo not shown)	-75.6
O=C(C1CCN(S(=O)(=O)c2cccc3cccnc23)CC1)N1CCn2c1nc1ccccc12	-9.66
Cn1nc([N+](=O)[O-])nc1Oc1ccccc1	-5.63
COc1ccc(Cn2cc([N+](=O)[O-])nc2C)cc1[N+](=O)[O-]	-2.26
COc1ccc(OCC(=O)N2CCC(n3nccc3NC(=O)C3CC3)CC2)cc1	1.44
COc1ccc(CNC(=O)CCn2nc(C)c3c(C)n(-c4ccccc4)nc3c2=O)c(OC)c1	11.8
CN(C)C(=C(C#N)C#N)N1CCN(c2ccc(Cl)cc2)CC1	-48.3

Structure (SMILES)	hERG current change (%, negative = inhibition) at 10uM [%]
COc1ccc(OCc2nc3c4cc(OC)c(OC)cc4nc(=S)n3[nH]2)cc1	11.7
O=c1oc(-c2ccccc2NS(=O)(=O)c2ccc3ccccc3c2)nc2ccccc12	22.9
COc1cccc(OCC(O)CN2CCOCC2)c1.Cl (stereo not shown)	18.7
C/C(=N\NC(=O)c1cc2ccccc2cc1O)c1ccccn1	-3.94
COc1cccc(-c2nnc(SCC(=O)Nc3ccc4c(c3)OCCO4)n2Cc2ccco2)c1	-15.1
Cc1sc2ncnc(SCC(=O)c3ccc(Cl)s3)c2c1C	18.3
O=C(Nc1ccccc1)N1CCC(O)(c2cccc(C(F)(F)F)c2)CC1	-6.72
CC(C)c1nc2oc3c(NCc4cccnc4)ncnc3c2c2c1CCC2	-50.2
O=C(Nc1ccccc1O)c1ccc(C(=O)c2ccccc2)o1	11.2
COc1ccc(C(=O)Nc2nnc(S(=O)(=O)N(C)Cc3ccccc3)s2)cc1	7.21
Cc1ccc(OCC(=O)N(C)CC(=O)Nc2ccccc2Cl)c([N+](=O)[O-])n1	-16.7
N#CC(c1ccccc1)N1CCOCC1 (stereo not shown)	6.63
CC(C)COc1ccc(C(=O)N2C(=O)c3ccc(N)cc3C2=O)cc1	4.32
O=C(COc1cc(Cl)c(Cl)cc1Cl)NCCN1CCOCC1	-7.1
Cc1nn(CC(=O)NCCCN2CCN(Cc3ccccc3)CC2)c(=O)c2cc(-c3ccccc3)nn12	-70.1
CCOc1ccc(C(=O)COC(=O)Cn2cnc3c2c(=O)n(C)c(=O)n3C)cc1	-13.5
BrCC(Br)C1CCC(Br)C(Br)C1 (stereo not shown)	20.6
O=C(COC(=O)c1ccc(S(=O)(=O)N2CCOCC2)cc1)NC1CCCCCCC1	12.2
COc1ccc(CNCCc2ccc(Cl)cc2)cc1OCc1ccccc1	-75.6
COc1ccc(N2CCN(S(=O)(=O)CCNC(=O)c3ccco3)CC2)cc1	-9.43
Cn1nccc1C(=O)NC1CCCc2c1cnn2-c1cc(F)cc(F)c1 (stereo not shown)	-45.2
CCOC(=O)c1nn(-c2cccc(C)c2)c2nnc(Cc3ccc(C)cc3)c(=O)n12	-16.1
